# A selection: hits, their analogues and other compounds. The true share with any hit is near 19%.
# IL-1B inflam inh: qHTS for Inhibitors of Inflammasome Signaling: IL-1-beta AlphaLISA Primary Screen; activity change, % at 57.5 µM; AID 743279, 2014; THP-1 LPS/ATP IL-1B secretion, AlphaLISA, 16 h; stronger effect = lower value; 360,000 compounds, 4.7% hits; in the data active = activity change below about -50%; inconclusive = mostly about -30% to -49%
#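 Secreted IL-1B measured by AlphaLISA bead assay after 16 h compound exposure of THP-1 cells; compounds (final up to 57.5 uM) added 1 h before LPS (250 ng/mL) and ATP (1.25 mM) stimulation; lower signal means less secretion.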
# DT40 TDP1 CPT: qHTS for Inhibitors of human tyrosyl-DNA phosphodiesterase 1 (TDP1): qHTS in cells in presence of CPT. AID 686979, 2013. Potency, µM (doses to about 46.2 µM), most hits filed as inhibitors. chicken DT40 Tdp1-/-;hTDP1 cells + 20 nM CPT, ATP luminescence, 48 h. 420,000 compounds, 12% hits; also: nearly all actives have a fitted effect of over 55% in size
#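 Chicken DT40 Tdp1-/- cells complemented with human TDP1, 400 cells/well, exposed to compounds plus 20 nM camptothecin for at least 48 h at 37 C; viability read as ATP content by CellTiter-Glo luminescence.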
# TDP1 cell noCPT: qHTS for Inhibitors of human tyrosyl-DNA phosphodiesterase 1 (TDP1): qHTS in cells in absence of CPT. DT40 Tdp1-/- hTDP1 cells, no CPT, ATP luminescence, 48 h. Potency, µM (highest dose often 46.2 µM), most hits filed as inhibitors. 420,000 compounds, 15% hits; also: nearly all actives have a fitted effect of over 55% in size
#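 Luminescent ATP content (CellTiter-Glo) served as the growth readout. Knockout chicken DT40 cells expressing human TDP1 were exposed to compounds without camptothecin for a minimum 48 hr at 37 °C.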
# HT1080-NT tox: qHTS for induction of synthetic lethality in tumor cells producing 2HG: qHTS for the HT-1080-NT fibrosarcoma cell line; Potency, µM (titrated, usually from 46.1 µM), hits mostly cytotoxic; HT-1080-NT fibrosarcoma viability, CellTiter-Glo ATP luminescence, 48 h; 360,000 compounds, 1.6% hits;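 also: NT is the 2HG producing partner of a matched IDH1 knockdown line; nearly all actives have a fitted effect of over 55% in size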
#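 Compounds were tested in concentration-response format on HT-1080-NT cells for 48 hours at 37 degrees C. Cell viability came from CellTiter-Glo luminescence; curves were classified by r2, response magnitude and activity.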
# ELG1 DNA repair: qHTS screen for small molecules that inhibit ELG1-dependent DNA repair in human embryonic kidney (HEK293T) cells expressing luciferase-tagged ELG1 | HEK293T ELG1-luciferase reporter, luminescence, 16 h; DNA damage induced by 5-fluorouridine | Potency, µM (doses to about 46.1 µM), usual class: inhibitors | 330,000 compounds, 2.3% hits | AID 504467, 2011; also: nearly all actives have a fitted effect of over 55% in size
#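 DMSO vehicle served as the neutral condition. Each well held 2,000 cells given 5-fluorouridine plus compound; after 16 hr at 37 °C/5% CO2, ONE-Glo was added and luciferase measured 30 min later.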
# HT1080 IDH1KD tx: qHTS for induction of synthetic lethality in tumor cells producing 2HG: qHTS for the HT-1080-IDH1KD cell line; 360,000 compounds, 2% hits; Potency, µM (highest dose often 46.1 µM), usual class: cytotoxic; HT-1080 IDH1 knockdown viability, ATP luminescence, 48 h; AID 686971, 2013
#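 In this qHTS, HT-1080 cells depleted of IDH1 are exposed for 48 h at 37 °C to compound titrations. Toxicity is scored from CellTiter-Glo luminescence, with DMSO as full viability and medium alone as none.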
# ELG1 FLuc counter: qHTS screen for small molecules that inhibit ELG1-dependent DNA repair: Hit Confirmation in Cell-Based Luciferin Assay; cell-free firefly luciferase luminescence counter-screen, ViewLux; Potency, µM (titrated, usually from 46.1 µM), most hits filed as inhibitors; shares compounds with ELG1 DNA repair; AID 624247, 2012; 350 compounds, 3% hits
# ELG1-Luc inh: HTS assay for small molecules that inhibit ELG1-dependent DNA repair in human embryonic kidney (HEK293T) cells expressing luciferase-tagged ELG1: Hit Confirmation; shares compounds with ELG1 DNA repair; HEK293T ELG1-luciferase levels, luminescence; cells co-treated with 5-fluorouridine; Potency, µM (doses to about 46.1 µM), usual class: inhibitors; 670 compounds, 68% hits; AID 624248, 2012; also: nearly all actives have a fitted effect of over 55% in size
# Target sequence (Q96QE3 whole entry, looked up): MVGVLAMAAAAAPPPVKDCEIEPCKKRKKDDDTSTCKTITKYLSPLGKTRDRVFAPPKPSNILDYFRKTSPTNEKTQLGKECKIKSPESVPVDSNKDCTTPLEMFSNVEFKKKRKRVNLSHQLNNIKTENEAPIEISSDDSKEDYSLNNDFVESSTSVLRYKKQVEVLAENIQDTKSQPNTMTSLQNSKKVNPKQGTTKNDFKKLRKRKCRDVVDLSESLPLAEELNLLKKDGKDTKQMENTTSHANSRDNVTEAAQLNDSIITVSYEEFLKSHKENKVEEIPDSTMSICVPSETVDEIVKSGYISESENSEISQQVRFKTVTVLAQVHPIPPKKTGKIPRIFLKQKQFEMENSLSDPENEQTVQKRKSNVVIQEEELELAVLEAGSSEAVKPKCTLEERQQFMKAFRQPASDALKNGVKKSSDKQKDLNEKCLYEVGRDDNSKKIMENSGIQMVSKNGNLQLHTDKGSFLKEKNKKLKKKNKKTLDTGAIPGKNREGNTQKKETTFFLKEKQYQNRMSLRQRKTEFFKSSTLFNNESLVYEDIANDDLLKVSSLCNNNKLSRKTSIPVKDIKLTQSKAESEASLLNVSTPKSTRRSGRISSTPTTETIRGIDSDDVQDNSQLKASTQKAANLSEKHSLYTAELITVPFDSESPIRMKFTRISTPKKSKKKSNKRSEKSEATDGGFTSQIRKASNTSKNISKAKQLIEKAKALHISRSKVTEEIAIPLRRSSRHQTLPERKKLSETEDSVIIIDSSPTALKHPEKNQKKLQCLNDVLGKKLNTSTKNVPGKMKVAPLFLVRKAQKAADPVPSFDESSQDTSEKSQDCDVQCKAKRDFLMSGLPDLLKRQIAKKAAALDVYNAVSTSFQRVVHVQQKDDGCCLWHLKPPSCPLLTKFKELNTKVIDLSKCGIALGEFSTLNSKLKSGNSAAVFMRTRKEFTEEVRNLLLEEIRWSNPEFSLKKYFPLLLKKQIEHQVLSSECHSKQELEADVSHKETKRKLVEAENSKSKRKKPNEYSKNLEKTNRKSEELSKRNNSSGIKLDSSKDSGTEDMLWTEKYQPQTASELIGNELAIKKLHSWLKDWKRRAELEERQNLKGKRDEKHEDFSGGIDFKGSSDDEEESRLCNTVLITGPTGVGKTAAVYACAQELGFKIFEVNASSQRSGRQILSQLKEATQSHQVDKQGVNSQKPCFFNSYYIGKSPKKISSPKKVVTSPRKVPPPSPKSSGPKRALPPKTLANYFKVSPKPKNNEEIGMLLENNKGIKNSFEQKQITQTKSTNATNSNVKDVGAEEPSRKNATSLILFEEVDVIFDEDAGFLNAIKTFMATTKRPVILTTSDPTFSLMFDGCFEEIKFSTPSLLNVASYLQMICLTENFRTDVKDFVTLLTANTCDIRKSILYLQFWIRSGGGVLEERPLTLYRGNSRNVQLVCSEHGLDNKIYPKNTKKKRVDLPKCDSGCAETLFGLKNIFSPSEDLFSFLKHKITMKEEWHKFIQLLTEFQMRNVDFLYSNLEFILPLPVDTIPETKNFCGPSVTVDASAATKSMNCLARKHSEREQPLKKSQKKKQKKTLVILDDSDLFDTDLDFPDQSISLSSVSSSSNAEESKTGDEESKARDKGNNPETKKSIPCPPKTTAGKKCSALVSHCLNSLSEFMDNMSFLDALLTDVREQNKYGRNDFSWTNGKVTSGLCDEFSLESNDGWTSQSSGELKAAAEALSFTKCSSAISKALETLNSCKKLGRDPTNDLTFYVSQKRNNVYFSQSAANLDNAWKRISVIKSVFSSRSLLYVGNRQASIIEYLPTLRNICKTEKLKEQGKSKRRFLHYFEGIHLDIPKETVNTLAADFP
# ELG1 MMS Luc: MMS-stimulated human ELG1 repair inhibition, confirmed | shares compounds with ELG1 DNA repair | HEK293T luciferase-tagged ELG1 level, MMS stimulated | Potency, µM (highest dose often 46.1 µM), actives largely listed as inhibitors | 670 compounds, 53% hits | AID 624249; also: nearly all actives have a fitted effect of over 60% in size
# ELG1 5FU viab: qHTS screen for small molecules that inhibit ELG1-dependent DNA repair: Hit Confirmation with 5FU Viability; shares compounds with ELG1 DNA repair; cell viability with 5-FU, ELG1-dependent repair; Potency, µM (series often up to 46.1 µM), most hits filed as cytotoxic; 670 tested, under 10 active; AID 624250, 2012;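 also: ELG1-luc HEK293T cells cotreated with 5-fluorouridine at 10 µM final; viability measured 16 h after compound addition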
# ELG1 MMS cell: qHTS screen for small molecules that inhibit ELG1-dependent DNA repair: Hit Confirmation with MMS Viability; shares compounds with ELG1 DNA repair; Cell viability with MMS, ELG1-dependent DNA repair; Potency, µM (titrated, usually from 46.1 µM), actives largely listed as cytotoxic; 670 compounds, 33% hits; AID 624251, 2012;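 also: ELG1-luc HEK293T cells co-treated with 10 µM MMS; viability read 16 h after compound addition; nearly all actives have a fitted effect of over 60% in size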
# Cell viab unstim: qHTS screen for small molecules that inhibit ELG1-dependent DNA repair: Hit Confirmation with Unstimulated Viability Assay; shares compounds with ELG1 DNA repair; cell viability counter-screen, unstimulated, luminescence; Potency, µM (highest dose often 45.9 µM), usual class: cytotoxic; 900 compounds, 8% hits; AID 624252, 2012;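 also: compound exposure lasted 16 hours before reading; nearly all actives have a fitted effect of over 55% in size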
# FLuc biochem: qHTS screen for small molecules that inhibit ELG1-dependent DNA repair: Hit Confirmation in Biochemical Luciferin Assay. shares compounds with ELG1 DNA repair. purified firefly luciferase, luminescence counter-screen. Potency, µM (titrated, usually from 57.5 µM), actives largely listed as inhibitors. 350 compounds, 10% hits. AID 624253, 2012
# A number is an active result; 0 = inactive; ? = inconclusive; - = no result shown. Unless noted, calls follow the shape of the dose curve; as a rule, active = well fitted curve in the direction sought with a large enough effect; inconclusive = small, poorly fitted or top-dose-only effect, or another doubt; inactive = no such curve, though single readings can be large; an effect the other way counts as inactive or inconclusive.
SMILES,IL-1B inflam inh,DT40 TDP1 CPT,TDP1 cell noCPT,HT1080-NT tox,ELG1 DNA repair,HT1080 IDH1KD tx,ELG1 FLuc counter,ELG1-Luc inh,ELG1 MMS Luc,ELG1 5FU viab,ELG1 MMS cell,Cell viab unstim,FLuc biochem
O=c1[nH]c(O)c(C=Nc2ccc(Cl)c(C(F)(F)F)c2)c(=O)[nH]1,0,0,0,0,0,0,-,-,-,-,-,-,-
Nc1cc(Cl)cc(Cl)c1,?,0,0,0,0,0,-,-,-,-,-,-,-
O=[N+]([O-])c1cccc(CN2CCN(Cc3ccc(Br)cc3)CC2)c1,0,?,0,0,?,0,-,-,-,-,-,-,-
CC1C(OC(=O)CCC(=O)NC(C)(C)CO)O[C@H]2OC3(C)CC[C@H]4[C@H](C)CCC1C24OO3 (some centres undefined),-68,0.82µM,0.037µM,?,1.2µM,10µM,-,?,?,0,?,?,-
O=c1[nH]c(=O)n(Cc2ccc(F)cc2)c(O)c1/C=N/Nc1ccccc1,0,0,0,2.3µM,1.8µM,2.3µM,-,0,0,0,0,?,-
O=C(O)c1ccc(/C=C/c2nc3ccccc3c(=O)n2-c2ccc(Br)cc2)cc1,?,0,?,0,0,0,-,-,-,-,-,-,-
Cc1ccc([C@H]2C[C@@H](O)[C@H](n3cc(COC(=O)c4ccccc4)nn3)CN2CC2CCCCC2)cc1,0,?,?,0,-,0,-,-,-,-,-,-,-
COc1ccc(NC(=O)N2CC3(CCN(C(=O)Oc4ccccc4)CC3)C2)cc1,-,0,0,-,-,-,-,-,-,-,-,-,-
COc1ccc(C(c2nnnn2C(C)(C)C)N2CCC3(CC2)C(=O)NCN3c2ccccc2)cc1 (centres undefined),0,?,?,0,-,0,-,-,-,-,-,-,-
COc1ccc(C2/C=C\CN(C(=O)Oc3ccc(C(F)(F)F)cc3)CC(=O)N2Cc2ccc(F)cc2)cc1 (centres undefined),0,?,?,0,0,0,-,-,-,-,-,-,-
COc1cc2c(cc1OC)[C@@H]1C(=O)c3ccc4c(c3OC1CO2)CC(C(C)C)O4 (some centres undefined),-,0.065µM,0.082µM,-,-,-,?,25µM,0.044µM,0,0.04µM,?,0
O=C(CCl)c1ccc(O)c(O)c1,-,?,11µM,-,-,-,-,-,-,-,-,0,-
C[C@]12CCC3C(CCC4=CC(O)CC[C@@]43/C=N/O)C1(O)CCC2C1=CC(=O)OC1 (some centres undefined),-71,0,?,3.3µM,1.5µM,0.82µM,-,1µM,0.44µM,?,1.3µM,0.5µM,-
CCOc1cccc(=NC2CCCCC2)c2c(C)n(C)c(C)c12,-97,4.1µM,2.6µM,21µM,4.6µM,13µM,-,?,7.9µM,?,7.9µM,?,-
CCOC(=O)c1ccc(NC(=O)c2nc[nH]c2C(=O)NCCNC(=O)c2[nH]cnc2C(=O)Nc2ccc(C(=O)OCC)cc2)cc1,0,2.9µM,3.7µM,0,0.52µM,0,?,0.79µM,1.4µM,?,?,0,?
O=C1C2CCCN2C(c2cccs2)N1c1ccc(Cl)cc1 (centres undefined),0,0,0,0,?,0,-,-,-,-,-,-,-
CCOc1ccc(-c2c(C)n(-c3ccc(OCC)cc3)c3[n+]2CCCCC3)cc1,-92,0.21µM,0.16µM,15µM,0.29µM,?,?,?,0.5µM,?,0.45µM,5µM,0
COC[C@H]([C@@H](O)[C@@H](O)C(=O)NCC[C@@H](C)c1nc(/C=C/C[C@H]2OC3(C[C@H](O)[C@H]2C)OC([C@@H](C[C@@H](O)[C@@H](C)[C@@H](O)[C@@H](C)/C=C(C)/C(C)=C/C=C/C(C)=C\C#N)OC)[C@@H](OP(=O)(O)O)C3(C)C)co1)N(C)C (some centres undefined),-,0.0022µM,0.0016µM,-,-,-,0.5µM,0.14µM,0.089µM,1.8µM,0.079µM,0.16µM,0
C=C(C)[C@@]12OC3(c4ccccc4)O[C@@H]1[C@@H]1[C@@H]4O[C@]4(CO)[C@@H](O)[C@]4(O)C(=O)C(C)=C[C@H]4[C@@]1(O3)[C@H](C)[C@H]2OC(=O)/C=C/C=C/c1ccccc1,-,-,-,-,-,-,0,-,-,-,-,?,0
Cc1nc2ccccc2c(=O)n1-c1cc([N+](=O)[O-])cc([N+](=O)[O-])c1,0,?,?,0,0,0,-,-,-,-,-,-,-
CCCCN=C[C@]12CCC(O)CC1(O)CCC1[C@@H]2CC[C@]2(C)[C@H](C3C=CC(=O)O3)CCC12O (some centres undefined),-76,?,16µM,1.8µM,1µM,1.5µM,?,1.6µM,0.89µM,?,2µM,0.63µM,0
